Autofluor counter = compound fluorescence in toxin protease inhibitor counterscreen | AID 624483 | compound autofluorescence counterscreen, microsphere flow cytometry; hits give high values | actives 3.1% (n = 360,000) | fluorescence intensity (no concentration beside the values); in the data active = fluorescence intensity above about 16000; inconclusive = no clear call, values can overlap the other calls
TcdB GH inh = TcdB glycohydrolase inhibitors, primary screen, biochemical, single point, plate reader; Toxin B (Clostridioides difficile), P18177; TcdB glycohydrolase enzymatic assay; inhibition, % at 9.99 µM; actives 0.24% (n = 350,000); in the data active = inhibition above about 10%
Target sequence (P18177 whole entry, looked up): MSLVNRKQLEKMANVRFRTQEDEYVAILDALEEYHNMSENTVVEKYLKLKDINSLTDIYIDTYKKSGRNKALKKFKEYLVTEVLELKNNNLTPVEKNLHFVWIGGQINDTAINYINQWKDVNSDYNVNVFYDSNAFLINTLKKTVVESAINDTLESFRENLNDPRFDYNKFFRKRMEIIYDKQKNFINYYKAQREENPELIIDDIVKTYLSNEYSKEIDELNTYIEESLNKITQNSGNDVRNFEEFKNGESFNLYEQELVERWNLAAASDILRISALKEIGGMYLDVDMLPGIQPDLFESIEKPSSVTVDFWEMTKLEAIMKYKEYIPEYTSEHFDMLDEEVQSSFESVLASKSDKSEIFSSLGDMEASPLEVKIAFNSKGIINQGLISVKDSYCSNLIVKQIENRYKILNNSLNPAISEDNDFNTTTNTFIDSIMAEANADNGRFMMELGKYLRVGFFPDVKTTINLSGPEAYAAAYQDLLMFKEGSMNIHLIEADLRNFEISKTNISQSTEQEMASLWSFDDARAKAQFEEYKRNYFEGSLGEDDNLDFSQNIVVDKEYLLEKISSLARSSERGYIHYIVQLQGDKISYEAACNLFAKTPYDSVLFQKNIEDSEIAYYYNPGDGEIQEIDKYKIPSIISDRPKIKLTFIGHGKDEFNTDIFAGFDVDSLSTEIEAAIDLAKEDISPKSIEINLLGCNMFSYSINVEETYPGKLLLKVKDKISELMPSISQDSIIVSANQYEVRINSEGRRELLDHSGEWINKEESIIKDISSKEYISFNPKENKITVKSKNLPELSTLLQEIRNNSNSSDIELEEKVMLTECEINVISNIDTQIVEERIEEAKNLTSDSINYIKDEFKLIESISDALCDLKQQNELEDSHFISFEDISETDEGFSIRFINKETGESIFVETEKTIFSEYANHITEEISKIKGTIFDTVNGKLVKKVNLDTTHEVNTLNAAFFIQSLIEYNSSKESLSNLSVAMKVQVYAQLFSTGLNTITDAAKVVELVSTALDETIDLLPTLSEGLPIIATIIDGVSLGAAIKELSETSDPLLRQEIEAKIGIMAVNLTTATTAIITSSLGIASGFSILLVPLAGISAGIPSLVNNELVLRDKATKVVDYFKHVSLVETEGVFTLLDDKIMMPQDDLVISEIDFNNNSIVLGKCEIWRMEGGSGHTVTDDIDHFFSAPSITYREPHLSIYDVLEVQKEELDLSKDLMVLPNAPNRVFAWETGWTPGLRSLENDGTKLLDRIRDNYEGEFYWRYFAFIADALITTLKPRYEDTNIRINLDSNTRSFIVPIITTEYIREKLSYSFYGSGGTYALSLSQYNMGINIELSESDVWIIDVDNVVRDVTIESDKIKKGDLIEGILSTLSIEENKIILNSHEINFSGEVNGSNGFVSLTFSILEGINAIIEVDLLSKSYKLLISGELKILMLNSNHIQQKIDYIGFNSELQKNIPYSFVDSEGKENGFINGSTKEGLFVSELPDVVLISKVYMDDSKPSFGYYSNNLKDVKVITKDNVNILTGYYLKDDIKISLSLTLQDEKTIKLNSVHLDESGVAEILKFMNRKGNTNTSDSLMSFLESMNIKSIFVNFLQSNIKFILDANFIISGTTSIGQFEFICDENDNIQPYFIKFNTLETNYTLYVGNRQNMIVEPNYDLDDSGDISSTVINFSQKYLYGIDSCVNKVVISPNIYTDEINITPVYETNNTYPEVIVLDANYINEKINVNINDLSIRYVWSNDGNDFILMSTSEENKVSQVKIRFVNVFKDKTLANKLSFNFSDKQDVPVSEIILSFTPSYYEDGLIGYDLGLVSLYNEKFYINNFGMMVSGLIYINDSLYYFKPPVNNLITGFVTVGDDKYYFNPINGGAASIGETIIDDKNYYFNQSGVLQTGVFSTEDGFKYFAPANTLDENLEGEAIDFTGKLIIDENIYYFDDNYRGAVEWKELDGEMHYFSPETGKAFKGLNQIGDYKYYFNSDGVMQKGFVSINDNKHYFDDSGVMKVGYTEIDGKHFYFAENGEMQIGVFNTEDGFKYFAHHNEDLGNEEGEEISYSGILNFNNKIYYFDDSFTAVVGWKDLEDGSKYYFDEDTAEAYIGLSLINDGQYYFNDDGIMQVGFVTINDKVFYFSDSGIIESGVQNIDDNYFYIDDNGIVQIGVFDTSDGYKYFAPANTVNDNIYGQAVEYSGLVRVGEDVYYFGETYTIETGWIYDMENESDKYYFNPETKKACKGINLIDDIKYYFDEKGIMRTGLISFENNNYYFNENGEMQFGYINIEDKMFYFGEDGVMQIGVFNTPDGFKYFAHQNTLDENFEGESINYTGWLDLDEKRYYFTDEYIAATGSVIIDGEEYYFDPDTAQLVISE
Anthrax LF inh2 = Bacillus anthracis LF protease inhibitors, primary screen, biochemical, multiplex microsphere, MLPCN library. Lethal factor (Bacillus anthracis), P15917. multiplex microsphere protease cleavage assay. inhibition, % at 10 µM. actives 0.12% (n = 360,000)
BoNT-A LC inh2 = BoNT/A light chain protease inhibitors, primary screen, biochemical, flow cytometry, MLPCN library | AID 588499, 2011 | multiplex microsphere protease substrate cleavage | Botulinum neurotoxin type A light chain protease (Clostridium botulinum A str. ATCC 3502) | actives 0.17% (n = 360,000) | inhibition, % at 10 µM
BoNT-F LC inh = BoNT/F light chain protease inhibitors, primary screen, biochemical, flow cytometry, MLPCN library | Botulinum neurotoxin type F light chain protease (Clostridium botulinum) | Multiplex microsphere protease cleavage assay | inhibition, % at 10 µM | actives 0.22% (n = 360,000); in the data active = inhibition above about 35%, passing the limit was not always enough; inconclusive = no clear call, values can overlap the other calls
Hits are given with their value; – = inactive; ? = inconclusive; · = no result shown. The full list was thinned out, with hits kept by preference. Rule as the data show it, unless noted: active = inhibition above about 30%; inconclusive = no clear call, values can overlap the other calls; inactive = below that.

SMILES | Autofluor counter | TcdB GH inh | Anthrax LF inh2 | BoNT-A LC inh2 | BoNT-F LC inh
CCCC(=O)Nc1ccc2c(c1)C(=O)N(C)C[C@H](OC)[C@H](C)CN(C(=O)C1CCCC1)[C@@H](C)CO2 | · | – | · | · | ·
O=C(O)c1cc([N+](=O)[O-])ccc1NCc1cccnc1 | · | – | · | · | ·
CCN1/C(=C2\OC(=S)N(C)C2=O)C=Cc2ccccc21 | – | 11 | – | – | –
COc1ccc(-c2nn(-c3ccccc3)cc2/C=C2/SC(=S)N(CCC(=O)O)C2=O)c(C)c1 | – | – | 37 | – | –
C/C(=N\Nc1ncnc2sc(C)c(C)c12)c1ccccn1 | – | – | – | 40 | 40
Cc1nn(C(C)c2n[nH]c(=S)n2-c2cccc(Cl)c2)c(C)c1[N+](=O)[O-] (stereo unspecified) | 18732 | · | – | – | –
C[C@@H]1CN([C@H](C)CO)C(=O)c2cc(NC(=O)CCC(F)(F)F)ccc2O[C@@H]1CN(C)C(=O)Nc1cccc2ccccc12 | · | – | · | · | ·
O/N=C/c1ccc2ccccc2n1 | – | – | – | – | 41
N#Cc1cc(Sc2ccccn2)c(Sc2ccccn2)cc1C#N | 17696 | · | – | – | –
CCc1nnc(NC(=O)Cn2nc(-c3ccccc3OC)ccc2=O)s1 | 22524 | · | – | ? | –
Cc1cc[n+]2c3c(cccc13)CCC2 | 20480 | · | – | – | –
Cc1cccc2[nH]c3c(N4CCN(C(=O)c5ccco5)CC4)ncnc3c12 | 24618 | · | – | – | –
Cn1c(NCCCN2CCOCC2)nc2c1c(=O)n(Cc1ccc(Cl)cc1Cl)c(=O)n2C | 21423 | · | – | – | –
C/C(=N\OC(=O)c1ccc(F)cc1)c1nccs1 | 23617 | · | – | – | –
Cc1ccc(NC(=O)N2CCCC2C(=O)NCCC2=CCCCC2)cc1 (stereo unspecified) | 18611 | · | – | ? | –
C[C@H](CO)N1C[C@H](C)[C@@H](CN(C)S(=O)(=O)c2cn(C)cn2)Oc2ccc(NC(=O)CCC(F)(F)F)cc2C1=O | · | – | · | · | ·
CN(C)C(=O)C[C@@H]1CC[C@@H](NC(=O)C2CCOCC2)[C@@H](CO)O1 | · | – | · | · | ·
Cc1ccccc1S(=O)(=O)N1[C@@H]2CNC[C@H]1C2c1ccc(/C=C/c2ccccc2)cc1 (stereo partly specified) | · | – | · | · | ·
Cc1ccc(-c2cnn(-c3cccc([N+](=O)[O-])c3)c2N)cc1 | 23689 | · | – | – | –
C[C@@H]1CN([C@H](C)CO)C(=O)c2cc(-c3ccc(C#N)cc3)cnc2O[C@H]1CN(C)C(=O)CN(C)C | · | – | · | · | ·
Cc1ccc(NC(=O)CN2C(=O)S/C(=C/c3ccc(-c4cc(C(=O)O)ccc4C)o3)C2=O)cc1C | 16807 | · | – | – | –
CC(C)NC(=O)N(C)C[C@@H]1Oc2ncc(-c3cncnc3)cc2C(=O)N([C@H](C)CO)C[C@@H]1C | · | – | · | · | ·
CCS(=O)(=O)Nc1ccc2c(c1)C(=O)N(C)C[C@H](OC)[C@H](C)CN(C(=O)C1CC1)[C@H](C)CO2 | · | – | · | · | ·
CC(C)=CCOc1c2occc2cc2ccc(=O)oc12 | – | 13 | – | – | –
Cc1ccc(OCCC(=O)OCC(=O)N2CCN(S(=O)(=O)c3ccc(C)cc3)CC2)cc1 | 26716 | – | – | – | –
SMILES | Autofluor counter | TcdB GH inh | Anthrax LF inh2 | BoNT-A LC inh2 | BoNT-F LC inh
c1ccc(OCCCCn2cnc3ccccc32)cc1 | – | · | – | – | –
Clc1ccccc1-c1ccc(/C=N/n2cnnc2)o1 | 16641 | · | – | – | –
Cc1nc2[nH]c(=S)[nH]c(=O)c2nc1C | – | – | – | – | –
CC(Sc1nc2ccccc2[nH]1)C(=O)O (stereo unspecified) | 23428 | · | – | – | –
Nn1c(SCC(=O)Nc2ccc3c(c2)OCO3)nnc1-c1ccccc1 | – | · | – | 45 | 57
C[C@H](NC(=O)Nc1cccc(C(F)(F)F)c1)C(=O)O | 21298 | · | – | ? | –
O=C1/C(=C/c2cccnc2)SC(=S)N1CCc1ccccc1 | – | – | – | – | ?
COc1ccccc1N1CCN(C(=O)CCCn2c(=O)[nH]c3ccsc3c2=O)CC1 | – | – | – | – | –
O=C(NCCCc1ccccc1)C1CC(=O)N(c2ccc3c(c2)OCCO3)C1 (stereo unspecified) | 20162 | · | – | ? | –
COc1ccc2c(-c3cc4ccc(OCc5ccc(F)cc5)cc4oc3=O)cc(=O)oc2c1 | – | – | – | – | –
CC(C)C#Cc1cnc2c(c1)C(=O)N([C@H](C)CO)C[C@@H](C)[C@@H](CN(C)C(=O)Nc1ccccc1)O2 | · | – | · | · | ·
COC(=O)/C=C1\NCCSC1=O | 17208 | · | – | – | –
CCCCNC(=O)Nc1ccccc1CC | – | – | – | – | ?
CN(C)C(=O)C[C@H]1C[C@@H]2c3cc(NC(=O)C4CCC4)ccc3O[C@@H]2[C@@H](CO)O1 | · | – | · | · | ·
Nn1c(SCC(=O)Nc2ccc3c(c2)OCCO3)nnc1-c1ccccn1 | – | · | – | – | –
C[C@H](CO)N1C[C@H](C)[C@H](CN(C)Cc2ccc(C(F)(F)F)cc2)Oc2ccc(NC(=O)Nc3cccc4ccccc34)cc2CC1=O | · | – | · | · | ·
CCOc1nc(-c2ccccc2Cl)ccc1C#N | 20479 | · | – | – | –
O=C(CSc1ccc2ccccc2n1)N1CCC(c2noc3ccc(F)cc23)CC1 | 22244 | · | – | – | –
Cc1ccc(S(=O)(=O)CCC(=O)OCC(=O)N2CC(=O)Nc3ccccc32)cc1 | 22432 | · | – | – | –
Cc1nc(NC(C)c2ccccc2)c2c3c(sc2n1)CCC3 (stereo unspecified) | 16604 | · | – | – | –
COc1ccc2c3c(n(C)c2c1)[C@@H](CO)N(Cc1ccccc1F)CC31CN(C(=O)C2CC2)C1 | · | – | · | · | ·
O=C(Cc1ccc([N+](=O)[O-])cc1)NCc1ccncc1 | – | – | – | – | –
O=C(NCc1ccncc1)/C(=C/c1cccc([N+](=O)[O-])c1)NC(=O)c1ccccc1 | – | – | – | – | 38
CC(=O)N(CCN(C(C)=O)c1ccccc1)c1ccccc1 | – | · | – | – | –
COCCOC(=O)c1c(C)oc2ccc(O)c(CN3CCC(C)CC3)c12 (tested in a mixture with another compound) | – | – | – | – | –
SMILES | Autofluor counter | TcdB GH inh | Anthrax LF inh2 | BoNT-A LC inh2 | BoNT-F LC inh
Cc1ccc(C)c(NC(=S)N2CCC(N(C)CC3CCCO3)CC2)c1 (stereo unspecified) | – | – | – | – | –
CC(=O)Nc1ccc(NC(=O)CSc2ccc(C)cc2)cc1 | – | · | – | – | –
Cc1ccc(/C=C2\CCOC2=O)cc1 | – | – | – | – | 35.3
O=S(=O)(c1ccc(NC(=S)N/N=C/c2c3ccccc3cc3ccccc23)cc1)N1CCOCC1 | – | – | – | 33 | –
CCOC(=O)CSc1nc2c(c(-c3ccc(C)o3)c1C#N)CCCC2 | 23315 | · | – | – | –
CS(=O)(=O)Nc1ccc(Cc2ccc(NS(C)(=O)=O)cc2)cc1 | 20871 | · | – | – | –
C=CC(C)Sc1nc2c(c(=O)n(C)c(=O)n2C)n1Cc1ccccc1Cl (stereo unspecified) | – | – | – | – | –
COC(=O)CCCc1nc2ccccc2s1 | – | · | – | – | –
